Assay outcomes deposited in PubChem by National Center for Advancing Translational Sciences (NCATS).
Shown are actives, neighbours in structure and some others; about 7.6% of the full set was active somewhere.
ELG1 DNA repair: inhibitors of ELG1-dependent DNA repair in HEK293T cells. Potency, µM (doses to about 46.1 µM), hits mostly inhibitors. 2.3% of 330,000 active. AID 504467. HEK293T ELG1-luciferase reporter, luminescence, 16 h; DNA damage induced by 5-fluorouridine; also: nearly all actives have a fitted effect of over 55% in size
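Quantitative HTS, concentration-response format. 2,000 cells/well co-treated with 5-fluorouridine and compound, 16 hr in 5% CO2 at 37 °C; ONE-Glo luminescence read after 30 min.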
p53 reactivator: restores transcriptional activity of mutant p53; H1299 p53-A138V BP100-luciferase reporter, luminescence, 24 h; Potency, µM (highest dose often 92.2 µM), usual class: activators; 0.063% of 320,000 active; AID 504706; also: nearly all actives have a fitted effect of over 45% in size
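p53-null H1299 cells stably carrying temperature-sensitive p53-A138V and a BP100-luciferase reporter were pinned with compounds (4-point, 1:5 series) and held 24 hrs at 37 deg C. Luminescence was read 10 min after detection reagent.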
Giardia kill: kills Giardia lamblia. activity change, % at 7.66 µM, hits read low. Giardia lamblia trophozoite viability. 0.15% of 340,000 active; in the data active = activity change below about -80%; inconclusive = between about -30% and that limit;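 also: parasites exposed to compound for two days anaerobically before the ATP read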
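Trophozoites 100 cells/well + cpd; 48 hrs, 37 deg C, anaerobic. ATPLite 1-Step added, 15-30 min RT, luminescence read (ATP-based viability).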
Gal4-VP16 FLuc: Gal4-VP16 reporter inhibition counter-screen. Drosophila S2 Gal4-VP16 UAS-luciferase, luminescence, 20 h. Potency, µM (titrated, usually from 53.6 µM), actives largely listed as inhibitors. 3.5% of 310,000 active. AID 2546;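 also: Gal4-VP16 expression switched on by copper sulfate through the metallothionein promoter; nearly all actives have a fitted effect of over 50% in size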
BRCA1 expr act: increases BRCA1 expression; Potency, µM (highest dose often 46.1 µM), hits mostly activators; 1.1% of 380,000 active; MCF7-BRCA1-FFLuc reporter, luminescence, 48 h; response scale: scaled: vehicle 0%, 10 µM genistein 100%; also: nearly all actives have a fitted effect of over 80% in size
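Activators of BRCA1 expression were detected as increased firefly luciferase luminescence in engineered MCF7 cells after 48 h compound incubation. Signals were scaled to genistein 10 microM as full activation.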
RORgamma inh: ROR gamma (mouse) transcription inhibition; P51450; Drosophila S2 Gal4-RORgamma UAS-luciferase reporter, 20 h; Potency, µM (titrated, usually from 53.6 µM), actives largely listed as inhibitors; 5.4% of 310,000 active; also: nearly all actives have a fitted effect of over 60% in size
Target sequence (P51450 whole entry, looked up, the tested form may be a part): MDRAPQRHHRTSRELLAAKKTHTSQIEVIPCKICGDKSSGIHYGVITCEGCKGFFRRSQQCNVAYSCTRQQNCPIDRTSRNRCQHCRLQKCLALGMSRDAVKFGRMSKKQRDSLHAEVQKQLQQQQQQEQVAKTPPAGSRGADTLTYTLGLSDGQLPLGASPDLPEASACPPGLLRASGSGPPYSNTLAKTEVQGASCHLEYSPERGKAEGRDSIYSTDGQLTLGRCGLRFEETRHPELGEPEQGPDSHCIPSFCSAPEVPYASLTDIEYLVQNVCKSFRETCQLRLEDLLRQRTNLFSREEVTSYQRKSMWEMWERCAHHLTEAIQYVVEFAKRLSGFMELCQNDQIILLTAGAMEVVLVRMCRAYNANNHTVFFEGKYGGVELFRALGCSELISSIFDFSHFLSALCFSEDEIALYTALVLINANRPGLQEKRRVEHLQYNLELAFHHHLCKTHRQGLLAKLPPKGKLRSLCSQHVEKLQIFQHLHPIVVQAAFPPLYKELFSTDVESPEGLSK
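Drosophila Schneider cells stably carrying a metallothionein-driven Gal4 DBD–ROR gamma fusion and a UAS-Photinus luciferase reporter were exposed to compound for 1 hr, then induced with copper sulfate (700 uM final) for 20 hr at ambient temperature before luminescence reading.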
Numbers stand for hits; n = inactive; u = inconclusive; x = no result given; [ ] = remark or other dose. Unless noted, calls follow the shape of the dose curve; as a rule, active = well fitted curve in the direction sought with a large enough effect; inconclusive = small, poorly fitted or top-dose-only effect, or another doubt; inactive = no such curve, though single readings can be large; an effect the other way counts as inactive or inconclusive.

SMILES | ELG1 DNA repair | p53 reactivator | Giardia kill | Gal4-VP16 FLuc | BRCA1 expr act | RORgamma inh
CCN(CC(=O)Nc1ccccc1C(F)(F)F)C(=O)c1ccccc1SCC(=O)N1CCCC1 | n | n | n | x | n | x
C/C(=C\C(=O)c1ccccc1)NNc1nc2ccccc2s1 | u | n | n | u | n | 7.9µM
COc1cc(SC)ccc1C(=O)Nc1ccc2c(c1)OCCO2 | u | n | n | u | u | 11µM
S=C(NCc1cccnc1)Nc1ccc(Cl)c(Cl)c1 | n | n | n | u | n | u
O=C(C1CCN(c2ncnc3c2nc2n3CCCCC2)CC1)N1CCN(c2cccc(Cl)c2)CC1 | 2.3µM | u | n | u | n | n
Cn1c(=O)c2c(nc(Br)n2C/C=N/NC(N)=S)n(C)c1=O | n | n | n | n | n | 5µM
Cc1cc(Br)ccc1NC(=S)Nc1cccc([N+](=O)[O-])c1 | n | n | n | u | n | 11µM
Cc1ccc(S(=O)(=O)NNc2nc3ccccc3nc2C(F)(F)F)cc1 | n | n | n | u | n | 17.8µM
CCC(Nc1nc(-c2ccccc2)nc2ccccc12)C(=O)O (configuration not stated) | n | n | n | n | n | n
O=C(Nc1cccnc1)c1ccc(Cl)c(S(=O)(=O)N2CCOCC2)c1 | u | n | n | n | n | n
N#C/C(=C\c1cc([N+](=O)[O-])c(N2CCOCC2)cc1N1CCOCC1)c1nc2ccccc2[nH]1 | 20.6µM | n | n | n | n | u
O=C(NC1CCCCC1)N(Cc1cc2cc3c(cc2[nH]c1=O)OCCO3)C1CCCCC1 | u | n | n | n | n | n
O=C(O)c1ccccc1C(=O)Nc1ccccc1 | n | n | n | n | n | n
S=c1[nH]nc(-c2ccccc2Cl)n1CC1CCCO1 (configuration not stated) | n | n | n | n | n | n
Clc1ccccc1OCc1nnc(-c2ccccc2Br)o1 | u | u | n | u | 4µM | n
CCNC(=S)NNC(=O)CSc1nc2ccccc2[nH]1 | n | n | n | 12.6µM | n | 3.98µM
COc1ccc(C(=O)NC(=S)N2CCC(C)CC2)cc1 | u | n | n | 3.98µM | n | 1.41µM
Fc1ccccc1NC(=S)N1CCN(C/C=C/c2ccccc2)CC1 | n | n | n | u | n | u
COc1ccc(CCc2cc(OC)c(OC)c(OC)c2)cc1 | x | x | n | x | n | x
CC(C)(C)NC(=O)NC(=O)CN1C(=O)NC(C)(c2ccccc2)C1=O (configuration not stated) | n | n | n | n | n | n
COC(=O)c1ccc(NC(=O)c2nc(S(=O)(=O)Cc3cccc(C)c3)ncc2Cl)cc1 | 16µM | n | n | 4.5µM | n | 6.3µM
CCOC(=O)c1cnc(-n2cc(C)cn2)nc1NCc1ccc2c(c1)OCO2 | u | n | n | u | n | 13µM
COc1ccc(/C=N/NC(=O)Cc2csc(Nc3cccc(C(F)(F)F)c3)n2)c(OC)c1 | u | n | n | n | n | n
COC(=O)c1ccc(NC(=S)NC(=O)c2cccnc2)cc1 | n | n | n | u | n | u
CC(C)C(=O)Nc1cccc(NC(=S)NC(=O)c2cccs2)c1 | u | n | n | u | n | n
COc1ccccc1-c1nc(-c2ccc(C(=O)O)cc2)no1 | x | x | n | x | n | x
COc1ccc(O[C@H]2C=C[C@@H](c3ccccc3)O[C@@H]2COC(=O)CC/C(C)=N/O[C@H](C)c2cn([C@@H]3COC[C@H]3O)nn2)cc1 | 26µM | n | x | n | x | u
CCCC(C)NC(=S)NC(=O)c1cc(S(=O)(=O)N2CCOCC2)ccc1C (configuration not stated) | u | n | n | u | n | u
CCn1cc(SCC(=O)NCc2ccc3c(c2)OCO3)c2ccccc21 | n | n | n | n | n | n
Cc1c(Cl)cccc1NC(=S)N(Cc1ccco1)C(C)c1ccccn1 (configuration not stated) | n | n | n | u | n | 10µM
